Here are results for 16 sequences from the supplement of paper PMC6555819.

Common to all, as to assay: PBM binding z-score (relative to random genomic background probes); higher = stronger binding; sequences stand for … in GC…GCGATTGACAGCGTAGAATGAAGG
For experiment [1], the system named is RARb homodimer (NR concentration 270 nM). The method in brief: (§1)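 Custom Agilent 4×180K protein-binding microarrays carried double-stranded probes. Their 34-nt variable regions held direct-repeat seeds, single-nucleotide variants, half-site ablations and random human genomic background sequences. Arrays were incubated 1 h with ligand-free nuclear receptor dimers in PBS pH 7.4, 2% milk, 0.02% Triton X-100, 1 mM DTT, 0.2 mg/mL BSA and 0.4 mg/ml salmon testes DNA. Antibodies against each partner (one per run) detected binding, and scanned fluorescence was regression-normalized. Binding z-scores use random background probes as reference.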

The subject of experiment [2] is RARg:RXRa (NR concentration 270 nM, RXRa partner concentration 90 nM). The gist of the method:
as §1

The subject of experiment [3] is RARg homodimer (NR concentration 270 nM). The gist of the method:
as §1

Experiment [4] deals with RXRa DBDmut IVT, anti-RXR (DBD mutation: RXRa K156A/R161A, NR concentration 90 nM). The method in brief: as §1
For experiment [5], the system named is RXRa homodimer (NR concentration 180 nM). The method in brief: as §1
The subject of experiment [6] is THRa:RXRa (NR concentration 90 nM, RXRa partner concentration 90 nM). The gist of the method:
as §1

Experiment [7] has as its system THRa homodimer (NR concentration 90 nM). The method in brief:
as §1

In experiment [8] the test system is VDR:RXRa (NR concentration 270 nM, RXRa partner concentration 90 nM). The method in brief: as §1
The subject of experiment [9] is VDR homodimer (NR concentration 270 nM). The gist of the method: as §1

As for GGAACGAGGGCAAAGTTGATAACATCTGTCGACG, the PBM binding z-score in [1] came out at 1.21; in experiment [2] it was 2.19; in experiment [3] it was 1.97; in [4], 2.93; in experiment [5] it was 1.93; in experiment [6], 1.27. Further, the PBM binding z-score in experiment [7] was -0.123; in experiment [8] it was 1.68; in [9], 1.42.

For TCTTGTAGATTAAGCAGGTTAAGAAAGCCTGAGT, the PBM binding z-score was 0.394 in [1]; -0.0145 in experiment [2]; -0.457 in experiment [3]; 0.673 in [4]; 0.377 in experiment [5]; 0.509 in experiment [6]. Besides, the values for the PBM binding z-score in experiment [7], in [8] and in experiment [9] were -0.386, 0.313 and 0.113, respectively.

With GCAGACAGGTGAAACGCAGGAAACTCAGGGTGGC, the PBM binding z-score in experiment [1] was 0.0136; in [2] it was 0.246; in experiment [3] it was 0.0798; in experiment [4], -0.424; in experiment [5] it was 0.715; in experiment [6], 0.142. Besides, the PBM binding z-score in experiment [7] was -0.634; in [8] it was -0.533; in [9], -0.569.

For CGGACTAGGTCAAGGACAGTGAATCTCCGCACGC, the PBM binding z-score in experiment [1] came out at 2.94; in experiment [2] it was 3.54; in experiment [3], 4.28; in [4], 1.29; in experiment [5], 2.33; in experiment [6] it was 2.8. For the same sequence, the PBM binding z-score is 2.06 in experiment [7], 0.867 in experiment [8] and -0.118 in [9].

Consider CGAACTAGGTCATGGACAGTGAATCTCCGCACGC, for which the PBM binding z-score in experiment [1] turned out to be 2.85; in experiment [2] it was 3.94; in experiment [3] it was 4.35; in experiment [4], 1.84; in [5], 3.21; in experiment [6] it was 2.94. The PBM binding z-score turned out to be 1.16 in experiment [7], 1.64 in [8] and 0.367 in [9].

For TCTAGTTCGTCAAAGGTCACACACTCGAAATGCG, the PBM binding z-score in experiment [1] is 4.99; in experiment [2], 6.46; in [3] it was 6.31; in [4] it was 2.95; in [5], 6.75; in experiment [6], 4.64. Besides, the PBM binding z-score came out at 2.53 in experiment [7], 5.77 in experiment [8] and 3.49 in experiment [9].

Regarding AGTCAAAGTTCACTAGATAACGTAAGATTCAGCT, the PBM binding z-score in [1] amounted to 3.55; in experiment [2], 4.97; in [3], 5.79; in experiment [4], 3.76; in experiment [5], 3.84; in experiment [6] it was 1.46. Also, the PBM binding z-score was -0.386 in [7], 3.5 in [8] and 3.35 in [9].

As for GCTTACGTGTCAAAGGTTATAGCATGAATAGAAT, the PBM binding z-score in [1] worked out at 1.28; in [2] it was 3.21; in experiment [3], 1.5; in experiment [4], 0.885; in experiment [5], 4.41; in experiment [6] it was 1.81. For the same sequence, the PBM binding z-score is -0.725 in [7], 2.29 in experiment [8] and -0.00185 in experiment [9].

As for CGAACTAGGTCATCCAAGACAGTGAATACATTGA, the PBM binding z-score was 2.81 in experiment [1]; 4.15 in [2]; 4.88 in experiment [3]; 2.42 in experiment [4]; 3.45 in [5]; 2.84 in experiment [6]. The PBM binding z-score in experiment [7] was 0.947; in experiment [8] it was 2.57; in experiment [9], 1.06.

Take CCTTACGGGTCACTCCAGGTTATAGCCTCGGAGT: the PBM binding z-score in experiment [1] turned out to be 3.1; in experiment [2], 4.3; in experiment [3] it was 4.02; in experiment [4] it was 1.01; in experiment [5] it was 4.02; in [6], 5.14. In addition, the PBM binding z-score amounted to 0.467 in experiment [7], 4.09 in experiment [8] and 1.13 in experiment [9].

In the case of CTCGAAAGGTCGGTTAAGGTGAGTATACGGATAA, the PBM binding z-score amounted to 2.84 in experiment [1]; 2.94 in [2]; 3.26 in experiment [3]; 0.811 in [4]; 2.41 in experiment [5]; 4.88 in [6]. Further, the PBM binding z-score stood at 2.1 in experiment [7], 2.03 in [8] and 0.781 in [9].

TCTAGCAGGCCAAAGGGTCACTCAAGAGGTACGG: the PBM binding z-score in [1] is 4.55; in experiment [2], 4.65; in [3] it was 4.35; in experiment [4] it was 0.568; in [5], 4.24; in experiment [6] it was 2.51. The PBM binding z-score was -0.172 in experiment [7], 3.12 in experiment [8] and 1.2 in experiment [9].

GCGATTGGGGCATCAGCAGGTTACCATAACTTAA: the PBM binding z-score was determined as 0.917 in experiment [1]; 0.779 in [2]; 0.543 in [3]; 0.393 in experiment [4]; 0.323 in [5]; 1.03 in experiment [6]. Further, the PBM binding z-score in experiment [7] is 0.429; in experiment [8] it was 0.0705; in [9], -0.374.

As for CGAACTAGGTCATCCAGGGCAGTGAATACATTGA, the PBM binding z-score in [1] worked out at 3.48; in [2] it was 4.41; in [3], 5.14; in [4], 2.14; in experiment [5] it was 2.97; in experiment [6], 3.78. Also, the figures for the PBM binding z-score in experiment [7] and in experiment [9] were 1.25 and 2.25, respectively.

For CCGACTGGGGTAAAGGTTACCATACTCAGTACGA, the PBM binding z-score in [1] came out at 1.83; in [2], 2.51; in [3], 1.44; in [4], 0.246; in experiment [5] it was 3.27; in experiment [6], 2.05. In addition, the PBM binding z-score was -0.0216 in experiment [7] and 0.207 in [9].

As for CCTACTGTGCCAAAGGTCATTGATTCCAATGCTC, the PBM binding z-score in experiment [1] worked out at 4.59; in experiment [2] it was 5.61; in experiment [3], 5.21; in experiment [4], 2.09; in experiment [5], 6.46; in [6], 3.46. Moreover, the PBM binding z-score in experiment [7] is 1.72; in [9] it was 3.37.
